From PubChem BioAssay (EPA / NIEHS)
Values joined by “and” are separate entries in the source; they are usually repeats but may differ in a detail not shown here. Identical values can stand only once. Inconclusive results are not listed. Where a structure was tested more than once in an assay, its records may differ in their call. Active and inactive are the calls of the source. How the source made its calls, unless noted: active means hit-call score of the fitted dose curve at least 0.9, where 1 is the maximum; inconclusive means response in the unintended direction; inactive means score below 0.9.

Assays:
[1] = read-out: X-box binding protein 1 (XBP1), XBP1 (gene 7494); experiment: LTEA_HepaRG_XBP1: Life Technologies and Expression Analysis (LTEA) Assay for X-box binding protein 1 (XBP1) using HepaRG (AID 2283540; active means hit-call score of the fitted dose curve at least 0.9, where 1 is the maximum; inactive means score below 0.9); conditions: mRNA level, 48 h; actives raise or lower the signal
In short: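 XBP1 transcript by qRT-PCR (housekeeping-normalized: ACTB, GAPDH, POLR2A) after 48 h chemical treatment of HepaRG cells, 8-point half-log series topping at 100 uM, vehicle 0.5% DMSO. Gain and loss of signal fitted relative to DMSO.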

[2] = LTEA_HepaRG_LDH_cytotoxicity: Cytotoxicity Assessment in the Life Technologies and Expression Analysis (LTEA) Assay (AID 2283563);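 on AC50: LDH activity released into spent culture medium as a marker of cell death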
In short: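 LDH release into culture medium read after 48 h chemical treatment of HepaRG cells. Duplicate wells, eight-point half-log series topping at 100 uM, 0.5% DMSO vehicle and baseline.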

[3] = TOX21_p53_BLA_p2_viability: Viability Assessment in the Tox21 HCT-116 p53 Agonism Beta-lactamase Assay, Phase 2 (AID 2283591);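 further: compound exposure lasted 16 h at 37 °C; actives lower the ATP signal meaning cytotoxicity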
In short: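 Cytotoxicity readout: CellTiter-Glo ATP luminescence, 30 min at room temperature, after the beta-lactamase read. Cells were HCT116 exposed 16 h at 37C to compounds pin-transferred at 217-fold dilution from DMSO stocks.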

[4] = target: Cellular tumor antigen p53 (Homo sapiens) (UniProt P04637); experiment: TOX21_p53_BLA_p2_ratio: Tox21 HCT-116 p53 Agonism Beta-lactamase Assay, Ratio, Phase 2 (AID 2283592)
In short: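 Read-out is the blue/green (460/530 nm, 405 nm excitation) ratio after 2 h CCF4-AM loading, fitted as gain versus DMSO. Compounds, pinned at 217-fold dilution from DMSO stocks, stayed 16 h on HCT-116 beta-lactamase reporter cells seeded 5 h earlier.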

[5] = TOX21_p53_BLA_p3_viability: Viability Assessment in the Tox21 HCT-116 p53 Agonism Beta-lactamase Assay, Phase 3 (AID 2283593);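 further: cells exposed to compound for 16 h before reading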
In short: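 Cellular ATP was quantified by CellTiter-Glo luminescence, read after 30 min at room temperature. Beforehand, HCT116 cells (4000/well) received compound 5 h post-seeding, 217-fold diluted from DMSO, then incubated 16 h at 37C.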

[6] = target: Cellular tumor antigen p53 (Homo sapiens) (UniProt P04637); experiment: TOX21_p53_BLA_p3_ratio: Tox21 HCT-116 p53 Agonism Beta-lactamase Assay, Ratio, Phase 3 (AID 2283596)
In short: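 Cells were seeded at 4000/well, rested 5 h at 37C, then dosed with DMSO compound solutions (217-fold dilution) for 16 h. CCF4-AM substrate was loaded for 2 h at room temperature, and the 460/530 nm emission ratio was fitted for gain of signal versus DMSO.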

[7] = TOX21_p53_BLA_p4_viability: Viability Assessment in the Tox21 HCT-116 p53 Agonism Beta-lactamase Assay, Phase 4 (AID 2283597);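 further: hits lower the luminescence signal meaning cytotoxicity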
In short: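 Cytotoxicity as reduced cellular ATP (CellTiter-Glo luminescence, 30 min room temperature), measured in the same wells following the CCF4 FRET p53 reading. Human HCT-116 cells received compounds in DMSO (217-fold dilution) for 16 h.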

[8] = target: Cellular tumor antigen p53 (Homo sapiens) (UniProt P04637); experiment: TOX21_p53_BLA_p5_ratio: Tox21 HCT-116 p53 Agonism Beta-lactamase Assay, Ratio, Phase 5 (AID 2283599)
In short: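 Beta-lactamase reporter ratio (blue 460 nm over green 530 nm, 405 nm excitation) after 2 h CCF4-AM loading, in HCT-116 cells exposed 16 h at 37 C to compounds pinned at 217-fold dilution. Increases relative to DMSO baseline scored.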

[9] = TOX21_p53_BLA_p5_viability: Viability Assessment in the Tox21 HCT-116 p53 Agonism Beta-lactamase Assay, Phase 5 (AID 2283600)
In short: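 Viability came from CellTiter-Glo ATP luminescence, read after 30 min at room temperature. Before this, HCT-116 p53-bla cells (4000/well) had 16 hours of compound exposure at 37C, with DMSO stocks diluted 217-fold on transfer.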

[10] = target: Cellular tumor antigen p53 (Homo sapiens) (UniProt P04637); experiment: TOX21_p53_BLA_p4_ratio: Tox21 HCT-116 p53 Agonism Beta-lactamase Assay, Ratio, Phase 4 (AID 2283601)
In short: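 Signal is the blue/green (460nm/530nm) ratio of cleaved versus uncleaved CCF4-AM substrate, read after 2 h substrate loading. Cells were HCT116 carrying the p53-responsive beta-lactamase reporter, dosed 16 h at 37C, 5% CO2; CellTiter-Glo measured in parallel.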

[11] = Tanguay_ZF_120hpf_MORT_legacy: (Legacy) Oregon State University Tanguay Lab 120 Hour Post-fertilization zebrafish Assay for Mortality (AID 2283633);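 on AC50: fitted as increase in binary mortality versus DMSO negative control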
In short: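 Static waterborne exposure from 6 to 120 hpf at 28C of single dechorionated wild-type (5D) embryos per well, 0.64% DMSO final. Death recorded present/absent by brightfield at 24 and 120 hpf.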

[12] = Tanguay_ZF_120hpf_YSE_legacy: (Legacy) Oregon State University Tanguay Lab 120 Hour Post-fertilization zebrafish Assay for Yolk Sac Edema (AID 2283634)
In short: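 Presence or absence of yolk sac edema was recorded at 120 hpf in surviving larvae. These were wild-type Tropical 5D embryos, chorion removed at 4 hpf, held in static exposure at 28C from 6 hpf with 0.64% DMSO vehicle.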

[13] = Tanguay_ZF_120hpf_EYE_legacy: (Legacy) Oregon State University Tanguay Lab 120 Hour Post-fertilization zebrafish Assay for Eye Malformation (AID 2283636);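 further: binary presence or absence of eye malformation scored by brightfield in 120 hpf larvae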
In short: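 Binary brightfield scoring of eye defects at 120 hpf after static exposure from 6 hpf of single pronase-dechorionated wild-type embryos (28C, 0.64% DMSO). Non-mortality endpoints omitted where embryos died; fit vs DMSO.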

[14] = Tanguay_ZF_120hpf_SNOU_legacy: (Legacy) Oregon State University Tanguay Lab 120 Hour Post-fertilization zebrafish Assay for Snout Malformation (AID 2283637)
In short: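 Binary snout-malformation call at 120 hpf in wild-type 5D embryos, chorion removed by pronase, under static exposure from 6 hpf at 28C (0.64% DMSO). Embryos dying by 24 or 120 hpf excluded.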

[15] = Tanguay_ZF_120hpf_OTIC_legacy: (Legacy) Oregon State University Tanguay Lab 120 Hour Post-fertilization zebrafish Assay for Otic Vesicle Malformation (AID 2283639)
In short: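 Wild-type zebrafish larvae, whole-embryo exposure from early stage to 120 hpf at 28C. Binary brightfield scoring of otic vesicle morphology, fitted in the positive direction against the DMSO baseline.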

[16] = Tanguay_ZF_120hpf_PE_legacy: (Legacy) Oregon State University Tanguay Lab 120 Hour Post-fertilization zebrafish Assay for Pericardial Edema (AID 2283640)
In short: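 Scoring was binary, by brightfield microscopy at 120 hpf, and skipped where mortality occurred. Wild-type embryos were kept under sealed, foil-covered static exposure at 28C in 0.64% (vol/vol) DMSO.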

[17] = Tanguay_ZF_120hpf_PFIN_legacy: (Legacy) Oregon State University Tanguay Lab 120 Hour Post-fertilization zebrafish Assay for Pectoral Fin Malformation (AID 2283648);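 further: each larva judged yes or no for fin defect by brightfield with dead larvae skipped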
In short: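 Pectoral fin malformation was recorded as a binary endpoint at 120 hpf in wild-type Tropical 5D larvae, which had been dechorionated and exposed statically from 6 hpf at 28C in 0.64% DMSO. Dead embryos were excluded.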

[18] = ATG_XTT_Cytotoxicity: Cytotoxicity Assessment in the Attagene TRANS-FACTORIAL HepG2 Assay (AID 2283584)
In short: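 Viability endpoint from XTT after 24 h chemical exposure of reporter-transfected human HepG2 liver cells; signal loss fitted relative to DMSO negative control.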

[19] = Tanguay_ZF_120hpf_SOMI_legacy: (Legacy) Oregon State University Tanguay Lab 120 Hour Post-fertilization zebrafish Assay for Somite Malformation (AID 2283647)
In short: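 Binary somite-defect scoring at 120 hpf, omitted for embryos that died, in wild-type (Tropical 5D) zebrafish with chorion removed by pronase at 4 hpf; static exposure began 6 hpf, single embryos per well, 28C, 0.64% DMSO; fitted positive versus DMSO.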

[20] = Tanguay_ZF_120hpf_AXIS_legacy: (Legacy) Oregon State University Tanguay Lab 120 Hour Post-fertilization zebrafish Assay for Body Axis Malformation (AID 2283635)
In short: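 Binary scoring of axis defects at 120 hpf under brightfield, fitted positive versus DMSO. Tropical 5D embryos, chorion removed by pronase at 4 hpf, were singly exposed in sealed, dark plates at 28C from 6 hpf; DMSO 0.64% final.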

Measured: AC50

Chain of Cellular tumor antigen p53 (Homo sapiens) (P04637 whole entry, looked up): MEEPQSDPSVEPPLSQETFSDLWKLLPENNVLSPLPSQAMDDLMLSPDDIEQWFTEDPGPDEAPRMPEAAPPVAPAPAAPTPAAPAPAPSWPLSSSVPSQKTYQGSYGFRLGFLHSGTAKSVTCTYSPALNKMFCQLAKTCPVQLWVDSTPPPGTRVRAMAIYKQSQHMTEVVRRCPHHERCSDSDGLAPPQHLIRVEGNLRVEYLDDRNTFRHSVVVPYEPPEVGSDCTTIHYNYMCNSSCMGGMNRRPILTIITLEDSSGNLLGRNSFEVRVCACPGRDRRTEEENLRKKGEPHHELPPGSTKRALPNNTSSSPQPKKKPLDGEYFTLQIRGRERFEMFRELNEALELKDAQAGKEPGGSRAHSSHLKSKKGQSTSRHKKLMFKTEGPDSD

CC(C)(c1ccccc1)c1ccc(O)c(C(C)(C)c2ccccc2)c1
active: [2] 72.2 µM | [3] 11.4 µM and 20.3 µM | [4] 43.2 µM and 46.9 µM | [5] 40.5 µM and 53.8 µM | [6] 80.6 µM and 83.7 µM | [7] 12.1 µM and 16.6 µM | [8] 73.6 µM and 51.9 µM | [9] 39.1 µM and 24.3 µM | [10] 37.5 µM and 29 µM
inactive: [1] | [11] | [12] | [13] | [14] | [15] | [16] | [17]

O=C(O)C(F)(F)C(F)(F)C(F)(F)C(F)(F)C(F)(F)C(F)(F)C(F)(F)C(F)(F)C(F)(F)C(F)(F)F
not listed: [3] | [5] | [7] | [8] | [20]
inactive: all other assays above

O=C(O)C(F)(F)C(F)(F)C(F)(F)C(F)(F)C(F)(F)C(F)(F)F
not listed: [3] | [4] | [6] | [9] | [10] | [14] | [19]
inactive: all other assays above

Cn1sc(Cl)cc1=O
active: [5] 29.8 µM | [11] 25.7 µM
inactive: [1] | [2] | [18] | [3] | [4] | [5] | [6] | [8] | [9] | [10] | [13] | [15] | [16] | [17]

CCC(C)(C)c1ccc(O)c(C(C)(C)CC)c1
active: [3] 46.1 µM and 45.7 µM | [5] 52.9 µM and 64 µM | [6] 79.3 µM and 85.5 µM | [7] 23 µM and 53.5 µM | [9] 22.2 µM and 45.7 µM | [10] 54.3 µM
not listed: [4] | [8] | [17]
inactive: all other assays above

ClC1(Cl)C2(Cl)C3(Cl)C4(Cl)C(Cl)(Cl)C5(Cl)C3(Cl)C1(Cl)C5(Cl)C24Cl (stereo not given)
not listed: [3] | [6] | [8]
inactive: all other assays above
